# Test results taken from ChEMBL document CHEMBL3988442, “University of Dundee, Small-Polar-MMV Screening Library” (2021).
# The campaign covered roughly 69,000 compounds. About 420 (0.61%) showed an effect of 50% or more. This is one part of a sample in which strong results are shown more often than they occur.
# Biological target: T1, Histidine--tRNA ligase (Leishmania infantum) (UniProt A4I591)
# T1 sequence (whole entry): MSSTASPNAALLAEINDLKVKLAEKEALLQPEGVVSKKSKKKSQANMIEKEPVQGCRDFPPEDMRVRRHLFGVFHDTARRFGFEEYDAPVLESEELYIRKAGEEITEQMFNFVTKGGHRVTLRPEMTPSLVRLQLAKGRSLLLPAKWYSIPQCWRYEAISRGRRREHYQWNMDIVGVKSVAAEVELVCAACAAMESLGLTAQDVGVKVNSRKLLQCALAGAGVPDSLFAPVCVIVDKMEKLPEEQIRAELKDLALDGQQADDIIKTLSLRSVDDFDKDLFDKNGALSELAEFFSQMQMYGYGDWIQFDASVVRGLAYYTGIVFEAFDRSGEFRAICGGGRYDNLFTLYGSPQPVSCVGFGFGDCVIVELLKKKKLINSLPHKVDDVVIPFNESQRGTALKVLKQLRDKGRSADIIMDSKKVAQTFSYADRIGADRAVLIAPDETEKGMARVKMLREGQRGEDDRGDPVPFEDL
# Test: Leishmania infantum Histidine tRNA synthetase (LdHisRS)
# Assay type: functional
# Parameters: scale not given: in the data most compounds retested in dose-response had high values
# Conditions: 30 µM
row,Structure (SMILES),Percent Effect [%]
1,Cc1nnc(NCC(c2cccs2)N2CCCC2)c(C#N)c1C (stereo not given),32.9
2,Cc1cnccc1NCCNC1CCSCC1,17.1
3,CCN(CCN(C)C)c1nc(CCN)nc2sc(C)c(C)c12,54
4,Cn1nc2c(cc1=O)CN(Cc1nnc(-c3ccc(F)cc3)o1)CC2,78.7
5,COc1cccn(CC(=O)N(C)Cc2ccoc2)c1=O,47.6
6,COc1ncc(-c2c(C#N)c(N)nc3c2CCc2[nH]ccc2-3)cn1,95.7
7,NCC1Cc2cc(-c3nccc(N4CCC(O)CC4)n3)cc(F)c2O1 (stereo not given),51.4
8,CCCSCC(=O)N1C[C@H]2CC[C@@H]1CN(c1ncccn1)C2,4.17
9,CN(CCCOc1ccccc1Cl)C(=O)CN1CCNC1=O,24.8
10,COc1cc(N2C[C@@H]3COC[C@]3(C(=O)NCc3ccccn3)C2)ncn1,5.26
11,CC1Cc2cc(-c3cncn3CC(=O)NC(C)(C)C)ccc2N1C (stereo not given),31
12,O=S(=O)(c1cccs1)N1CC[C@H]2[C@H]1CCN2c1ncccn1,11.7
13,COc1ccc(CNC(=O)Nc2ccc(=O)n(C)c2)cc1,114
14,O=C(NCc1ccoc1)Nc1ccc(CN2CCOC2=O)cc1,2.88
15,CCc1nccn1-c1cccc(C2CCCN(C3CCCCC3)C2)n1 (stereo not given),42
16,CCCOCC1CCN(C(=O)Cn2ncc(N3CCCC3)cc2=O)C1 (stereo not given),-3.8
17,Cc1oncc1C(=O)N1CC[C@H]2[C@H](CO[C@@H]2CNS(C)(=O)=O)C1,28.6
18,O=C(c1ccc(F)cc1)N1C[C@@H]2OCCN(c3ncccn3)[C@@H]2C1,18.9
19,Cn1cc(NC(=O)N2CCC2c2ccccc2)ccc1=O (stereo not given),108
20,CS(=O)(=O)N1C[C@H]2CCC[C@@]2(COc2ccccn2)C1,10.3
21,COc1cc(N2CC[C@@H]3O[C@@H](c4ccncn4)C[C@H]3C2)ncn1,14.5
22,COCCN1CCCn2cnc(CNC3CCCC3)c2C1,77.8

row,Structure (SMILES),Percent Effect [%]
1,CCN1CCN(Cc2c(-c3ccco3)[nH]c3ncccc23)CC1,4.35
2,CC(C)CS(=O)(=O)N1C[C@H]2C[C@H](C(=O)NCc3ccccc3)[C@@H](C1)O2,5.83
3,Cc1nnc(NC(=O)NCc2ccoc2)s1,7.69
4,O=C(NC[C@H]1CCCC[C@H]1O)c1cccc2[nH]c(-c3ccco3)nc12,29.7
5,CC(=O)Nc1ccc2nc(CN(C)Cc3noc(C)n3)ccc2c1,18.4
6,Cc1nn(C)cc1C(=O)N1CCC(CSc2ccccc2)C1 (stereo not given),11
7,Cc1cccc(CO[C@@H]2C[C@H]3CN(C(=O)c4cnccn4)CCN3C2)n1,12.3
8,CC(C)Cc1ccc(S(=O)(=O)Nc2ccc(=O)n(C)c2)cc1,91
9,COCc1nc2cc(NCc3scnc3C)ccc2o1,54.5
10,NC(=O)NC(=O)CCN1CCN(CC2CC2)c2ccccc21,81.2
11,Cc1cc(O)ccc1-c1cc(-c2cnn(C)c2C2CC2)c(C#N)c(N)n1,29.1
12,CN(C)C(=O)N1C[C@@H]2CC[C@H](C1)N(C(=O)c1c(Cl)cccc1Cl)C2,8.06
13,O=C1O[C@@H]2CN(Cc3cc4ccccc4o3)C[C@@H]2N1Cc1ccccn1,0
14,Cc1ccc(-c2ncc(C(=O)N3CCCN4CCC[C@H]4C3)c(O)n2)cc1,11
15,COCCN1C(=O)[C@H]2CC[C@@H]1CN(S(=O)(=O)c1cccc(Cl)c1)C2,0
16,Cc1cc(CNc2ccc3nc(C)sc3c2)no1,58.6
17,c1coc(CN2C[C@H](OCC3CCOCC3)[C@H]3COC[C@H]32)c1,9.02
18,COc1ccccc1CC(=O)N1CC[C@H](O)[C@]2(CCCO2)C1,18.8
19,O=C1CC(c2ccccc2C(F)(F)F)c2sc(N3CCOCC3)nc2N1 (stereo not given),5
20,O=C(Cc1ccccc1)N1CC[C@@H]2CNS(=O)(=O)[C@@H]2CC1,28.1
21,Cn1cc(C(=O)N2CCCC2c2ccc3c(c2)OCCO3)ccc1=O (stereo not given),27.3
22,NCCc1cccc(CN2CCN(c3ccccc3)C(=O)C2)c1,55.7

row,Structure (SMILES),Percent Effect [%]
1,CCO[C@H]1CC[C@H]2[C@@H]1OCCN2C(=O)COc1ccccc1,19.1
2,CNc1[nH]nc(N)c1C(=O)Nc1ccccc1,-15
3,C=Cc1cccc(CN2C[C@H]3CC[C@@H]2CN(Cc2c(C)noc2C)C3)c1,27.4
4,NC(=O)C1=NC2=NS(=O)(=O)c3ccccc3N2N1Cc1ccccc1Cl,37.1
5,O=C1[C@@H]2C[C@H](O)CCN2C(=O)CN1CCSc1ccccn1,17.6
6,Cc1c(-c2c(-c3ccccc3)ncn2[C@H](CO)C(=O)O)cnn1C,7.85
7,O=C(C1CCCC1)N1C[C@@H]2CCN(c3cnccn3)C[C@@H]2C1,30.3
8,O=C1O[C@@H]2CN(S(=O)(=O)N3CCCC3)C[C@@H]2N1CCc1cccc(Cl)c1,7.29
9,COc1cc(C)ccc1OCCN1CC[C@@]2(O)CCNC[C@H]2C1,12.3
10,CS(=O)(=O)CCOCCNc1cncc(Br)c1,53.2
11,O=C1CC(c2cccnc2)c2c(c(C(=O)O)cn2-c2ccc(Cl)cc2)N1 (stereo not given),27.2
12,Cn1cccc(NC(=O)NCCc2cccc(O)c2)c1=O,55
13,c1ccc(Cn2ccnc2CNCC2CCCN2c2cccnn2)cc1 (stereo not given),5.36
14,Cc1ccc(CN2CCN(Cc3nccn3C)[C@H]3CS(=O)(=O)C[C@H]32)o1,16.8
15,CCc1ccccc1OCCN(C)C(=O)CN1CCCC1,22.2
16,Cc1nccn1-c1cccc(C2CCCN(C3CCCCC3)C2)n1 (stereo not given),55.6
17,Cn1cc(NC(=O)c2cccc3cccnc23)ccc1=O,20.5
18,c1ccc(-c2cc(CN3C[C@@H]4CC[C@H](C3)N(CC3CCC3)C4)on2)cc1,51.7
19,CCOc1ccc2nc(CN3CCOC(CN)C3)ccc2c1 (stereo not given),13.4
20,CCOc1ccc(Cl)cc1CNCCCn1ccnc1,9.71
21,COc1ccc(CN2C[C@@H]3OCCN(CCN4CCCC4)[C@@H]3C2)cc1,0.917
22,COCc1nc(CNc2cccc(-c3csc(C)n3)c2)cs1,-6.67

row,Structure (SMILES),Percent Effect [%]
1,CCn1nc(C)c(CN(CCOC)C(=O)c2ccccc2N(C)C)c1C,21.7
2,COCC(=O)N1CC[C@H]2N(C)CC[C@@]2(C(=O)Nc2ccccc2)CC1,15.4
3,COc1cc(N2C[C@@H]3COC[C@]3(COCc3ccccn3)C2)ncn1,13.8
4,O=C(NCc1ccco1)[C@@H]1CC[C@@H]2[C@@H](CCN2CC2CC2)O1,23.3
5,COC(=O)c1ccc(OC)c(CN2CCN(CC(C)C)C(=O)C2C)c1 (stereo not given),10.8
6,COc1ccccc1C1(CNc2nnc(C)c(C)c2C#N)CCOCC1,37
7,Cn1nc2c(cc1=O)CN(Cc1nnc(C3CC3)o1)CC2,97.9
8,O=C(C1=CCCC1)N1C[C@H](Oc2cccnc2)[C@H]2OCCC[C@H]21,3.85
9,Cc1cc(N2CCC(Cc3ccccc3)CC2)ncn1,21.4
10,CC(C)(C)CC(=O)Nc1ccccc1SCC(N)=O,9.57
11,CCc1cccc(OCCCN(C)C(=O)CN2CCNC2=O)c1,8.85
12,COCCOc1ccccc1C(=O)N1CCCCC1c1nccs1 (stereo not given),50
13,CCNC(=O)CN1CCN(c2cc(C)nc(-c3ccncc3)n2)CC1,30.1
14,CS(=O)(=O)NCC1CCCN(C(=O)Nc2cccc3ccccc23)C1 (stereo not given),33
15,CN(C)C[C@H]1OC[C@@H]2CCN(C(=O)c3cccn3C)C[C@@H]21,9.43
16,Cc1cc(C(=O)NCC(F)(F)F)c2c(C3CCNCC3)noc2n1,19.3
17,CC(=O)N1CCCCC1c1nnc2n1CCNC2 (stereo not given),2.76
18,Cc1nc(C)n(CC2CCCN2Cc2nc(C)c3ccccc3n2)n1 (stereo not given),56.5
19,N#Cc1cccc(CN2CC[C@@H]3CN(c4ncccn4)CCO[C@@H]3C2)c1,-0.901
20,O=C1NCC2(CCCN(C(=O)Cn3nc4ccccc4n3)CC2)O1 (stereo not given),6.45
21,Fc1cnc(N2CC[C@@H]3OC(COCc4cccnc4)CC[C@@H]32)nc1 (stereo not given in full),5.26
22,Cc1nc(CN2CCO[C@H]3[C@H](OCC(=O)N(C)C)CC[C@@H]32)cs1,-9.73

row,Structure (SMILES),Percent Effect [%]
1,O=C(c1ccco1)N1CC[C@H]2[C@H]1CCN2CC1CCOCC1,6.57
2,Cc1cc(NC(=O)CCc2ccsc2)n(C)n1,18.3
3,COc1ccc(NC(=O)Cn2nc(C)c(C)cc2=O)cc1,-0.8
4,COc1cc(F)c(NCc2nc3ccccc3n2C)cc1OC,78.3
5,CCN1C(=O)CC[C@@H]2[C@H]1CCN2S(=O)(=O)Cc1ccc(C)cc1,8.06
6,Cc1nnc(N2CC[C@H]3O[C@H](C(=O)NCc4ccccn4)CC[C@H]32)s1,20
7,Cc1ccc(C(F)(F)F)cc1NCC(=O)Nc1c(C)nn(C)c1C,17.8
8,CCCS(=O)(=O)N1C[C@H](N(C)Cc2ccco2)[C@@H]2OCCC[C@@H]21,9
9,CS(=O)(=O)N1C[C@H]2CCCN(Cc3cccs3)[C@H]2C1,5.26
10,O=C(c1ccc2nccnc2c1)N1CCN(CCO)[C@@H]2CS(=O)(=O)C[C@@H]21,3.97
11,CC(=O)N1C[C@@H]2CC[C@H](C1)N(C(=O)CCc1n[nH]c3c1CCCC3)C2,17.7
12,CCn1nc2c(cc1=O)CN(CC(=O)Nc1cc(C(C)C)no1)CC2,21.2
13,Cc1oncc1C(=O)N1CC[C@H]2C[C@H](c3ccncn3)O[C@@H]2C1,7.27
14,Cn1nc2c(cc1=O)CN(CCc1nc3ccccc3c(=O)[nH]1)CC2,53.9
15,CCCS(=O)(=O)N1C[C@@H](c2nc(C)no2)C[C@H]2OCC[C@H]21,11.7
16,COc1ccc(-n2c(CO)nc3ccccc32)cc1CO,34.3
17,CCc1cc(C(C)Nc2nc(-c3cccnc3)nc3c2CNC3)on1 (stereo not given),17.1
18,Cc1cnccc1-c1cnn(CCNC(=O)c2ccncc2)c1C1CC1,-1.42
19,NC(=O)c1ccc(N2CCCCC2)c(NC(=O)c2ccc(F)cc2F)c1,18.3
20,COc1cc(CN2CCN(c3cccc(OC)c3)C(=O)C2)cc(OC)c1,18.3
21,Cc1nc(N2CCCC2)nc2c1CCN(C(=O)C1CCCC1)CC2,23.3
22,CN(C)C(=O)[C@H]1C[C@@H]2CN(c3ncccn3)C[C@H]1O2,22.2
